Sampled rows, rich in hits. Any-hit rate of the full collection: about 18%.
KAT2A inh – qHTS Assay for Inhibitors of GCN5L2 | Histone acetyltransferase KAT2A (Homo sapiens), Q92830 | GCN5L2 HAT assay, ThioGlo1 CoA-SH fluorescence | Potency, µM (highest dose often 58.9 µM), without a hit: at the top dose activity change, negative = inhibition, usual class: inhibitors | 0.21% of 390,000 active | AID 504327, 2011
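qHTS, 1536-well. 20nM enzyme, pH 7.5 HEPES/EDTA/Tween-20 buffer; 15 min compound preinc., RT. Start: 75uM H3(1-25), 70uM AcCoA, 50uM ThioGlo1. Read Ex340/Em540 at t=0 (autofluorescence flag) and t=20 min.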
TDP1 cell CPT – qHTS for Inhibitors of human tyrosyl-DNA phosphodiesterase 1 (TDP1): qHTS in cells in presence of CPT; 12% of 420,000 active; Potency, µM (series often up to 46.2 µM), inactives show top-dose activity change, negative = growth inhibition, usual class: inhibitors; chicken DT40 Tdp1-/-;hTDP1 cells + 20 nM CPT, ATP luminescence, 48 h; note: nearly all actives have a fitted effect of over 55% in size
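Chicken DT40 Tdp1-/- cells complemented with human TDP1, 400 cells/well, exposed to compounds plus 20 nM camptothecin for at least 48 h at 37 C; viability read as ATP content by CellTiter-Glo luminescence.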
DT40 TDP1 no CPT – qHTS for Inhibitors of human tyrosyl-DNA phosphodiesterase 1 (TDP1): qHTS in cells in absence of CPT; DT40 Tdp1-/- hTDP1 cells, no CPT, ATP luminescence, 48 h; 15% of 420,000 active; Potency, µM (series often up to 46.2 µM), inactives show at the highest dose activity change, negative = growth inhibition, most hits filed as inhibitors; note: nearly all actives have a fitted effect of over 55% in size
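Growth kinetics read by CellTiter-Glo luminescence after ≥48 hr at 37 °C. Cells: DT40 Tdp1-/- stably carrying human TDP1, 400 per well, compound exposure in the absence of CPT (DMSO vehicle).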
VDR inhibitor – Inhibitors of the vitamin D receptor (VDR): qHTS; VDR-SRC2-3 peptide fluorescence polarization, 2 h; 0.93% of 400,000 active; Potency, µM, without a hit: max response, negative = inhibition, hits mostly inhibitors; Vitamin D3 receptor (Homo sapiens), P11473
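Measured by FP: displacement of SRC2-3 coactivator peptide from VDR by library compounds, following a two-hour ambient incubation.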
PLK1 PBD block – qHTS for Inhibitors of PLK1-PDB (polo-like kinase 1 - polo-box domain): Primary Screen; 2.8% of 360,000 active; Potency, µM, inactives show max response, negative = inhibition, most hits filed as inhibitors; Plk1 PBD binding of FITC phosphopeptide, fluorescence polarization; note: series mostly up to about 57 µM; nearly all actives have a fitted effect of over 65% in size
TDP1 inh – qHTS Assay for Inhibitors of Tyrosyl-DNA Phosphodiesterase (TDP1); Tyrosyl-DNA phosphodiesterase 1 (Homo sapiens), Q9NUW8; recombinant TDP1, AlphaScreen DNA substrate cleavage; AID 485290, 2010; Potency, µM (top dose mostly 130 µM), for the others: at the top dose activity change, negative = inhibition, most hits filed as inhibitors; 0.28% of 350,000 active; note: nearly all actives have a fitted effect of over 40% in size
Target sequence (Q9NUW8 whole entry, looked up): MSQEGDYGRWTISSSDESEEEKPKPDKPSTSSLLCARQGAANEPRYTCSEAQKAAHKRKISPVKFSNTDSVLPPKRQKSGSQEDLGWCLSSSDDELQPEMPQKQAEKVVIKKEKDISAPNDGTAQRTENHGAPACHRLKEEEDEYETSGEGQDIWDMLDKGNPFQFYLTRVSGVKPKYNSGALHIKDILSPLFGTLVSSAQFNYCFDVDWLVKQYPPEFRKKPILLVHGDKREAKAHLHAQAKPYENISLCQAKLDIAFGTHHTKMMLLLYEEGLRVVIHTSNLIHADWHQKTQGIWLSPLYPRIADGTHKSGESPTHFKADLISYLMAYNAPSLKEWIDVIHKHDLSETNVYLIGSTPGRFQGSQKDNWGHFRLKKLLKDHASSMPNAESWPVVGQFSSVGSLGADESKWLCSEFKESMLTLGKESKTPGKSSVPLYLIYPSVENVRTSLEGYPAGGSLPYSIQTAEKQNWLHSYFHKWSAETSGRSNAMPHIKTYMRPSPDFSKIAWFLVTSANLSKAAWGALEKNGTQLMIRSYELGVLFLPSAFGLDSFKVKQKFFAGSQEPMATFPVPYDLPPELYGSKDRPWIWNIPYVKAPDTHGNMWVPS
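Signal: AlphaScreen proximity between streptavidin donor and anti-FITC acceptor beads on intact substrate. Reaction: Tdp1 1 nM, substrate 15 nM final, 5 min RT after 15 min compound preincubation.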
* marks the source's active call; other numbers are inactive results; ? = inconclusive; nt = no result shown; [ ] = remark or other dose. Calls come from the whole dose curve; as a rule, active = well fitted curve in the direction sought with a large enough effect; inconclusive = small, poorly fitted or top-dose-only effect, or another doubt; inactive = no such curve, though single readings can be large; an effect the other way counts as inactive or inconclusive. % is set by controls: 0 for no effect and ±100 for the full control effect; potency is the fitted concentration of half-maximal effect.

SMILES	KAT2A inh	TDP1 cell CPT	DT40 TDP1 no CPT	VDR inhibitor	PLK1 PBD block	TDP1 inh
Nc1nnnn1/N=C/c1cc(Cl)ccc1O	-24.2%	-1.4%	-2.4%	-0.2%	?	nt
NS(=O)(=O)c1ccc(CCNC(=O)C2CCCCN2S(=O)(=O)c2ccccc2)cc1 (stereo unspecified)	0.8%	5.8%	-11.4%	-11.4%	0.9%	0.0%
COC(=O)[C@]1(Cc2ccccc2)N[C@H](CN(C)C(=O)Nc2ccc(C(F)(F)F)cc2)[C@@H]2C(=O)N(C)C(=O)[C@@H]21	-0.5%	11.6µM*	?	-4.5%	3.2%	3.4%
CN(C(=O)Nc1ccc(F)cc1)[C@H]1C[C@H]2c3[nH]c4ccccc4c3CCN2C(=O)[C@H]1CO	nt	-29.9%	-24.9%	nt	-5.3%	nt
COc1ccc(CNC(=O)C[C@H]2C[C@H](C(=O)N(C(C)C)C(C)C)[C@@]3(C)c4[nH]c5cc(-c6ccco6)ccc5c4CCN3C2=O)cc1OC	-9.0%	18.4µM*	?	-22.8%	-0.8%	4.6%[56.1 µM]
CCOC(=O)c1c(CN2CCN(C)CC2)n(C)c2cc(Br)c(OC)cc12	-0.7%	?	?	-10.3%	4.1%	-1.1%
C/C=C(/C)C(=O)O[C@H]1CC(C)=CC(=O)[C@@]2(C)CC[C@@](O)(C(C)C)[C@H]12	nt	nt	nt	3.7%	nt	10.9%
CCN1C(=O)[C@H]2[C@@H](c3ccc(-c4ccc(C(C)=O)cc4)cc3)N3CCCC[C@@]3(C(=O)OC)[C@H]2C1=O	-11.6%	?	11.6µM*	-21.6%	-2.5%	1.8%
O=C(CC1SC(N2CCCCC2)=NC1=O)Nc1cccc(C(=O)Nc2ncccc2O)c1 (stereo unspecified)	-21.0%	?	?	-0.4%	-1.6%	nt
C[C@H](CO)N1C[C@H](C)[C@H](CN(C)S(=O)(=O)c2cn(C)cn2)Oc2ccc(NC(=O)Nc3ccc(C(F)(F)F)cc3)cc2CC1=O	-3.3%	?	13µM*	-15.2%	-11.7%	0.6%
COc1ccc(NS(=O)(=O)c2ccc(NC(=O)c3ccccc3)cc2)nn1	-8.0%	?	?	?	15µM*	5.7%
O=c1cc(N/N=C/c2ccccc2)[nH]c(=O)[nH]1	nt	4.11µM*	4.61µM*	-12.4%	-4.5%	nt
COc1ccc(-c2nc(SCC(=O)NCCc3ccccc3)n[nH]2)cc1	-15.0%	?	?	13.1%	nt	-2.7%
Cc1ccc2c(c1)sc1nncn12	nt	4.5%	5.4%	nt	5.3%	nt
CCOC(=O)c1ccc(N2CC(O)=C(c3nc4ccccc4c(=O)[nH]3)C2=N)cc1	-0.3%	?	10.3µM*	2.9%	-2.7%	5.4%
C[N+](C)(CC#Cc1ccccc1)CC(=O)c1ccccc1	-4.4%	18.4µM*	16.4µM*	-16.5%	-2.9%	2.7%
O=Cc1cc(OCc2ccccc2)ccc1[B-](F)(F)F	nt	1.3µM*	2.06µM*	20µM*	-17.2%	nt
Cc1c(Nc2nc(-c3cccc([N+](=O)[O-])c3)cs2)c(=O)n(-c2ccccc2)n1C	8.4%	-4.9%	-15.1%	-1.9%	-6.2%	3.6%
Cc1cc(N2CCOCC2)nc(SCC(=O)c2ccc(Cl)cc2)n1	-2.2%	16.4µM*	?	0.4%	-6.3%	5.2%
O=C(c1ccc2c(c1)N(Cc1ccccc1F)C(=O)c1ccccc1S2=O)N1CCOCC1 (stereo unspecified)	-1.6%	-8.3%	-3.2%	-0.8%	nt	4.6%
NC(=O)c1nc(-c2ccc(F)c(F)c2)nc2c1[nH]c(=O)n2-c1cccc(Cl)c1	-0.9%	?	-17.1%	11.9%	nt	-2.5%
CCC(CC)C(=O)Oc1c(C(=O)N(C)C)cccc1-c1ccccc1	nt	-0.4%	-11.1%	-19.1%	-2.8%	nt
CCCCn1c(=O)n(-c2cc(OC)ccc2OC)c(=O)c2c3c(sc21)CN(C(C)=O)CC3	-1.3%	?	?	-11.6%	nt	-1.0%
COC(=O)C1=C(C)N(Cc2ccccc2)C(=O)N[C@H]1c1cccc(F)c1	nt	-17.7%	-27.2%	-8.0%	-3.8%	1.6%[21 µM]
COc1ccc(-c2nc3cc(C)c(Br)c(C)n3c2Cc2ccccc2C(F)(F)F)cc1OC	nt	-29.3%	?	nt	7.9%	nt
SMILES	KAT2A inh	TDP1 cell CPT	DT40 TDP1 no CPT	VDR inhibitor	PLK1 PBD block	TDP1 inh
CC(C)(C)OC(=O)C[C@@H]1C/C=C\C[C@@H](CC(=O)N(CCO)Cc2ccccc2)C(=O)NC[C@H](c2ccccc2)OC1=O	-4.9%	11.6µM*	?	4.3%	4.0%	-1.0%
CC(C)C(=O)Nc1nc(-c2ccc(S(=O)(=O)N3CCOCC3)cc2)cs1	0.3%	?	?	5.5%	-15.3%	1.7%
CCOC(=O)c1ccccc1NC(=O)N1CCN2CCCCC2C1 (stereo unspecified)	-9.6%	20.7%	-2.3%	5.5%	nt	-2.8%
O=C1Nc2ccc(Cl)cc2C12Nc1ccccc1-c1nnc(SCc3ccccc3F)nc1O2 (stereo unspecified)	-17.8%	14.6µM*	?	4.3%	?	-8.1%
COc1ccccc1-c1cc(C(F)(F)F)nc(S(=O)(=O)CCCC(=O)Nc2cccnc2Cl)n1	-0.9%	2.06µM*	4.61µM*	?	-28.1%	7.7%
O=C(OCc1ccccc1F)c1cc(S(=O)(=O)N2CCCCC2)ccc1N1CCOCC1	nt	?	?	nt	-5.5%	nt
CCCC(c1c(C)n(C)n(-c2ccccc2)c1=O)c1c(C)n(C)n(-c2ccccc2)c1=O	0.0%	-100.4%	-100.6%	-24.4%	2.38µM*	-4.2%
CC(C)(C)CC(C)(C)c1ccc(OCCO)cc1	10.4%	8.41µM*	10.6µM*	-6.4%	nt	2.5%
C=C1C(=O)OC2CC1C(O)CC(C)=CCCC(C)=CC(O)CC2C (stereo unspecified)	nt	2.91µM*	3.26µM*	?	-6.8%	nt
Cc1[nH]c2ccccc2c1/C=N/NC(=O)c1cc(-c2cccs2)[nH]n1	-8.2%	?	20.6µM*	4.3%	-7.0%	5.7%
CC(=O)c1ccc(NC(=O)C2(c3ccccc3)CCOCC2)cc1	3.1%	-13.6%	-18.5%	-0.2%	-9.8%	nt
